Bioassay records as filed in PubChem BioAssay.
Hits are enriched below; roughly 19% of the tested compounds scored in any of these assays.
HT1080 IDH1KD tx: kills HT-1080 cells with IDH1 knockdown | HT-1080 IDH1 knockdown viability, ATP luminescence, 48 h | Potency, µM (doses to about 46.1 µM), without a hit: at the top dose activity, negative = toxicity, most hits filed as cytotoxic | actives 2% (n = 360,000) | AID 686971;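 also: 0% = DMSO wells and -100% = cell-free medium wells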
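HT-1080-IDH1KD cells (IDH1 knocked down), 750/well in RPMI with 5% FBS, treated with compound 48 h at 37 degrees C. Viability by CellTiter-Glo luminescence, normalised to DMSO and no-cell wells; concentration-response curves classed.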
HT1080NT lethal: kills 2HG-producing HT-1080-NT fibrosarcoma cells. HT-1080-NT fibrosarcoma viability, CellTiter-Glo ATP luminescence, 48 h. Potency, µM (titrated, usually from 46.1 µM), for inactives: at the highest dose activity, negative = less viability, hits mostly cytotoxic. actives 1.6% (n = 360,000);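 also: NT is the 2HG producing partner of a matched IDH1 knockdown line; 0% = DMSO-treated cells and -100% = media-only wells without cells; nearly all actives have a fitted effect of over 55% in size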
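750 cells/well, RPMI + 5% FBS; 2 h settle, compound pin-transfer, 48 h at 37 degrees C. CellTiter-Glo 10 min RT, luminescence. Normalized to DMSO and media-only wells.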
KB-V1 cytotox: kills drug-selected multidrug resistant KB-V1 cells; Potency, µM (top dose mostly 46.1 µM), most hits filed as cytotoxic; KB-V1 MDR cells viability, CellTiter-Glo, 72 h; AID 1347076; actives 3.4% (n = 400,000); also: nearly all actives have a fitted effect of over 60% in size
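Cytotoxicity via CellTiter-Glo luminescence after 72 h compound exposure at 37 degrees C. Cells: drug-selected KB-V1 line, DMEM phenol-red free plus 10% FBS. Compounds tested at multiple concentrations; normalized data fitted to concentration-effect curves.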
KB-3-1 cytotox: KB-3-1 parental cell cytotoxicity. KB-3-1 viability, CellTiter-Glo ATP luminescence, 72 h. actives 1.4% (n = 400,000). Potency, µM (doses to about 46.1 µM), most hits filed as cytotoxic. AID 1347075; also: nearly all actives have a fitted effect of over 60% in size
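Parental KB-3-1 adenocarcinoma cells in phenol-red-free DMEM with 10% FBS were pin-treated with compounds at several concentrations, incubated 72 h at 37 °C, and viability read by CellTiter-Glo luminescence; concentration-effect curves were fitted after normalization.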
TDP1 cell CPT: growth inhibition of DT40 Tdp1-/-;hTDP1 cells with camptothecin (screen for TDP1 inhibitors); chicken DT40 Tdp1-/-;hTDP1 cells + 20 nM CPT, ATP luminescence, 48 h; actives 12% (n = 420,000); Potency, µM (doses to about 46.2 µM), for inactives: at the top dose activity change, negative = growth inhibition, hits mostly inhibitors; also: nearly all actives have a fitted effect of over 55% in size
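Chicken DT40 Tdp1-/- cells stably complemented with human TDP1 were seeded at 400 cells/well in medium containing 20 nM camptothecin, exposed to pin-transferred compounds, and grown at 37 °C for at least 48 hr. Viability was read as ATP luminescence.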
TDP1 cell noCPT: qHTS for Inhibitors of human tyrosyl-DNA phosphodiesterase 1 (TDP1): qHTS in cells in absence of CPT. Potency, µM (highest dose often 46.2 µM), without a hit: at the highest dose activity change, negative = growth inhibition, actives largely listed as inhibitors. actives 15% (n = 420,000). DT40 Tdp1-/- hTDP1 cells, no CPT, ATP luminescence, 48 h; also: nearly all actives have a fitted effect of over 55% in size
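Cells were dispensed at 400 per well, compounds added by pin tool, plates incubated ≥48 hr at 37 °C, then CellTiter-Glo added for 30 min at room temperature before luminescence reading. Line: DT40 Tdp1-/- complemented with hTDP1; camptothecin omitted.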
* hit, by the source's call; i = inactive; ? = inconclusive; . = no result shown; [ ] = another dose, or the depositor's remark. Calls follow the shape of the dose curve; as a rule, active = well fitted curve in the direction sought with a large enough effect; inconclusive = small, poorly fitted or top-dose-only effect, or another doubt; inactive = no such curve, though single readings can be large; an effect the other way counts as inactive or inconclusive. Unless noted, % is scaled to controls: 0 for no effect and ±100 for the full control effect; potency is read from the fitted curve at half-maximal effect.

SMILES	HT1080 IDH1KD tx	HT1080NT lethal	KB-V1 cytotox	KB-3-1 cytotox	TDP1 cell CPT	TDP1 cell noCPT
Cc1cccc(CC2C(=O)Nc3ccccc32)c1 (stereo unspecified)	.	.	.	.	?	21µM*
CCOC(=O)C1CCCN(Cc2nc(N)nc(Nc3ccccc3)n2)C1 (stereo unspecified)	-4%	-6%	?	i	?	18µM*
COc1ccc(CN2CCC3(CCC(CNC(=O)c4ccco4)O3)CC2)c(OC)c1C (stereo unspecified)	.	.	.	.	-4%[9.04 µM]	-28%
COc1ccc(CCSc2nnc(C3CCCCC3)n2N)cc1	-5%	-3%	i	i	?	12µM*
O=C(NN=C1CCCC1)c1n[nH]c2c1CCC2	3.7µM*	2.6µM*	?	?	1%	8%
COc1ccc(/C=C\C(=O)CC(O)(c2ccccc2)C(F)(F)F)cc1 (stereo unspecified)	11µM*	?	?	i	16µM*	15µM*
S=C1NC2=C(CCCC2=C2SCCS2)C(c2ccccc2)N1 (stereo unspecified)	-21%	-18%	i	i	-16%	16µM*
O=C(COc1ccc2c(C(F)(F)F)cc(=O)oc2c1)NCc1cccs1	4%	11%	i	i	-14%	-4%
O=C1N(c2ccccc2)C(c2ccc(Cl)cc2)N2CCCN12 (stereo unspecified)	0%	5%	?	i	2%	-22%
O=C(CCN1C(=O)NC2(CCCC2)C1=O)Nc1cccc(S(=O)(=O)N2CCOCC2)c1	4%	0%	i	i	6%	19%
COc1ccc(C(=O)c2ccc([N+](=O)[O-])cc2Cl)cc1	-1%	-6%	i	i	-1%	?
COc1cc(OC)cc(C(=O)Nc2ccc(S(=O)(=O)Nc3ccccn3)cc2)c1	2%	6%	i	i	-3%	-22%
O=C(CN1CCOCC1)N/N=C/c1ccco1	16%	17%	i	i	-4%	-6%
CC1(C(=O)Nc2cnc3ccccc3c2)CCN1Cc1ccccc1OC(F)F (stereo unspecified)	?	?	?	i	23µM*	16µM*
COC(=O)[C@H](C)NC(=O)c1cc2c(cn1)[nH]c1ccccc12	-3%	18%	i	i	18µM*	18µM*
O=C(NCCN1C(=O)S/C(=C\c2ccccc2)C1=O)c1cc(S(=O)(=O)N2CCOCC2)c(Cl)cc1Cl	-14%	-11%	?	i	21µM*	4.1µM*
Cc1cccc(OCc2nnc(SCC(=O)N3CCN(c4ccccc4)CC3)o2)c1C	-11%	-6%	?	i	?	18µM*
O=[N+]([O-])c1cccnc1N1CCCCC1	4%	2%	i	i	-2%	5%
COc1ccc(NC(=O)CCSc2ccc(C)cc2)cc1S(=O)(=O)Nc1ccccc1Cl	-10%	-11%	i	i	?	13µM*
COc1ccc(C(O)Cc2nccn2C)cc1 (stereo unspecified)	14%	8%	?	i	-18%	-16%
Cc1ccc(CN2C(=O)CCC2C(=O)NCc2ccccc2Cl)cc1 (stereo unspecified)	0%	0%	i	i	-5%	7%
Cc1ccc(CNC(=O)CSc2nc3n[nH]c(C)c3c(=N)n2-c2cccc(C)c2)cc1	?	?	i	?	13µM*	9.2µM*
COc1ccc(NC(=O)C(=O)N2N=C3CCCCC3C2(O)C(F)(F)F)cc1 (stereo unspecified)	6%	1%	?	i	0%	-3%
O=C(NCc1ccccc1)c1cc(C2CCCN(S(=O)(=O)c3cccc4cccnc34)C2)on1 (stereo unspecified)	-1%	1%	i	i	?	?
O=c1c2cc(F)ccc2sn1-c1ccc(F)cc1	?	?	i	i	2.6µM*	3.3µM*
SMILES	HT1080 IDH1KD tx	HT1080NT lethal	KB-V1 cytotox	KB-3-1 cytotox	TDP1 cell CPT	TDP1 cell noCPT
COC(=O)C(NC(=O)c1ccc(Cl)cc1)(Nc1nc(C)cs1)C(F)(F)F (stereo unspecified)	2%	-2%	?	i	?	-13%
COC(=O)CCNC(=O)N1CCN(c2nnc(C)c3c(C)n(-c4ccccc4)nc23)CC1	.	.	i	i	-2%	-14%
COc1ccc(-c2cnnn2-c2ccc(NC(=O)c3ccccc3OC)cc2)cc1	.	.	i	?	21µM*	?
COc1ccccc1CNc1ccc(-c2nc(-c3ccccn3)no2)cc1[N+](=O)[O-]	.	.	i	i	-18%	?
CCN(CC)c1ccc(NC(=O)c2ccccc2F)cc1	16µM*	?	?	16µM*	?	23µM*
O=C(Nc1cc(Cl)cc(Cl)c1)Nc1cnccn1	-5%	-3%	i	i	?	16µM*
COc1cc(/C=C2\C(=O)N(c3ccccc3)N=C2C)ccc1Oc1ccc([N+](=O)[O-])cc1[N+](=O)[O-]	?	-27%	i	i	16µM*	18µM*
COC(=O)[C@@]12C[C@@H](CC(=O)NCc3ccccc3)C(=O)N(CCc3ccc(OC)c(OC)c3)C1=CCC(C)(C)C2	-4%	-21%	?	i	13µM*	13µM*
CCOC(=O)[C@]12CCCC=C1N(Cc1cccc3ccccc13)C(=O)[C@H](CC(=O)NCC1CCCCC1)C2	17%	14%	?	?	?	23µM*
Cc1ccc(Nc2nnc(SCC(=O)c3c(N)n(C4CC4)c(=O)[nH]c3=O)s2)cc1C	?	-20%	i	?	21µM*	?
COc1c(F)c(F)c(C(=O)Nc2ccc(N3CCN(C(C)=O)CC3)c(Cl)c2)c(F)c1F	-24%	-26%	i	i	?	?
CCn1c(NCc2cc(OC)ccc2OC)nc2ccccc21	-4%	-5%	i	i	-1%	?
COC(=O)[C@]12CCCCC=C1N(Cc1ccc3c(c1)OCO3)C(=O)[C@H](CC(=O)NCCCCc1ccccc1)C2	?	?	16µM*	i	?	?
COc1cc(OC)c(NC(=O)N2CCSc3ccccc32)cc1Cl	.	.	i	i	?	?
CCc1nc2nc(C)c(NS(=O)(=O)c3ccc(Cl)cc3)c(=O)n2[nH]1	4%	-4%	i	i	6%	4%
CN1CCN(c2nc(-c3cccnc3)nc3ccccc23)CC1	?	?	i	i	2%	-23%
